Bioassay records: PubChem, several laboratories
Cardiac RTF inh: cardiac RTF calcium sensitivity inhibitors, primary screen, biochemical, IANBD-TnC fluorescence, EC70 calcium; Troponin I, cardiac muscle (Homo sapiens) + Troponin T, cardiac muscle (Homo sapiens) + …; IANBD-labeled cardiac RTF, Ca2+ fluorescence; inhibition, % at 7.15 µM; 0.12% of 340,000 active;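 active = inhibition above the mean inhibition of all tested compounds plus 3 SD, cut at about 17% in these data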;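 note: assay run at fixed EC70 calcium of 1.6 mM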
RTF Ca sens act: cardiac RTF calcium sensitivity activators, primary screen, biochemical, IANBD-TnC fluorescence, EC20 calcium; Troponin I, cardiac muscle (Homo sapiens) + Troponin T, cardiac muscle (Homo sapiens) + …; IANBD-labeled TnC RTF fluorescence at EC20 calcium; 0% EC20 calcium, 100% full calcium; activation, % at 7.2 µM; 0.24% of 340,000 active; AID 493008, 2010;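 active = activation above the mean over all tested compounds plus 3 SD, cut at about 30% in these data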;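 note: rise in fluorescence read as greater calcium sensitivity of cardiac thin filaments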
LANA DNA inh: inhibitors of KSHV C-LANA binding to DNA, primary screen, biochemical, fluorescence polarization, FAM-LBS DNA, MBP-C-LANA, single point; Kaposi's sarcoma herpesvirus LANA C-terminal domain (residues 932-1162) DNA binding; inhibition, % at 9 µM; 0.078% of 340,000 active;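 active = highest replicate inhibition at or above 60% at 9 µM, even if other replicates fall short; inactive = all replicates below 60% inhibition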
Keap1 Nrf2 FP: Keap1-Nrf2 protein-protein interaction inhibitors, primary screen, biochemical, fluorescence polarization, single point | AID 504523, 2011 | Keap1 Kelch-Nrf2 peptide fluorescence polarization, 1536-well | inhibition, % at 9.4 µM | 0.15% of 340,000 active | Kelch-like ECH-associated protein 1 (Homo sapiens), Q14145; in the data active = inhibition above about 12%;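 note: human Keap1 Kelch domain with fluorescein labeled Nrf2 9mer peptide probe; higher means more block of Keap1 binding to Nrf2 peptide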
LANA-H2A inh: blockers of LANA interaction with H2A/H2B – biochemical, FP readout, HTS, primary screen. Protein LANA1 (Human herpesvirus 8 type P (isolate GK18)), Q9QR71. cell-free LANA-H2A/H2B peptide, fluorescence polarization. AID 2629, 2010. inhibition, % (concentration not given with the values). 0.6% of 320,000 active; in the data active = inhibition mostly above about 10%, no sharp cut-off; inactive = mostly below about 6.7%
Target sequence (Q9QR71 whole entry, looked up): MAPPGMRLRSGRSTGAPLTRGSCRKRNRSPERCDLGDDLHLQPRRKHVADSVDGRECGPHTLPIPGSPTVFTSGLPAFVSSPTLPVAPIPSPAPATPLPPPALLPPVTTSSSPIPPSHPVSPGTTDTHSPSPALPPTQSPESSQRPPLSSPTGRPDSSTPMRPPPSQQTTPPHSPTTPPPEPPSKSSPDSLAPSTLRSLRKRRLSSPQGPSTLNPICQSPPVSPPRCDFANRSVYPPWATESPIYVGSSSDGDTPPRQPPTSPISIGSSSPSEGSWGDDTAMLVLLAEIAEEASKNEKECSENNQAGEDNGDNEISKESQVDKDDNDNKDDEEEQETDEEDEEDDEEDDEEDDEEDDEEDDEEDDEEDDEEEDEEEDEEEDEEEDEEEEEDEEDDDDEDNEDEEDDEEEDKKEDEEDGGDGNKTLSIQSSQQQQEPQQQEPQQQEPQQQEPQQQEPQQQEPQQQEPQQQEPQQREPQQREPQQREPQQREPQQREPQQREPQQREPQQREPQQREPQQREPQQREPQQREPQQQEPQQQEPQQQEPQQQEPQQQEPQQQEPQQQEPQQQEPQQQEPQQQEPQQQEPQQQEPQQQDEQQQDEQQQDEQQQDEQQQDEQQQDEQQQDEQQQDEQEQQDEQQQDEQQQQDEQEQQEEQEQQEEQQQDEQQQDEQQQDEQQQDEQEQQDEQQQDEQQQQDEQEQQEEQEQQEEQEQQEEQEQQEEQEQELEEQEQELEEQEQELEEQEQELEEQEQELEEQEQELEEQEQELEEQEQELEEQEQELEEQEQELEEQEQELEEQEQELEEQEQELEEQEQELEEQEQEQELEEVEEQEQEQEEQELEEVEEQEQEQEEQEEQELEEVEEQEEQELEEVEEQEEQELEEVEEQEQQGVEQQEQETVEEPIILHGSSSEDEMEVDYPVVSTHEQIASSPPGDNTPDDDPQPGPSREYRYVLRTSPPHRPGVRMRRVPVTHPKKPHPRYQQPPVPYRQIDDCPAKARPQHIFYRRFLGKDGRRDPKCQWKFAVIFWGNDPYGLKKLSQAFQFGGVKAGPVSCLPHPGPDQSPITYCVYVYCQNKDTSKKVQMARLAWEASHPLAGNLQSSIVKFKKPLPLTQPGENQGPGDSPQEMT
Large screens that a line does not name were inactive; ! = a repeat was not active. Hits are enriched below; roughly 0.98% of the tested compounds scored in any of these assays.

CC(C)OC(=O)C(C)(C)Oc1ccc(C(=O)c2ccc(Cl)cc2)cc1	LANA-H2A inh 35!
CC1CCC/C(=C\Nc2ccc(O)cc2)C1=O (stereo not given)	none
CC(NC(=O)CNC(=O)c1sc2ccccc2c1Cl)c1cccnc1 (stereo not given)	LANA-H2A inh 22
COc1cccc(/C=C2/CCC(CN(C)C)C2=O)c1 (stereo not given)	none (no result: LANA-H2A inh)
COc1cccc(C(=O)O/N=C(\N)c2ccccn2)c1OC	none
CC(/C=C/C=C/c1ccccc1)=N/NC(=O)CNc1ccccc1C	none
O=C1/C(=C\c2c(NCCOCCO)nc3ccccn3c2=O)SC(=S)N1Cc1ccco1	RTF Ca sens act 40
CC[N+](C)(C)c1cccc(O)c1	LANA-H2A inh 20!
CCOc1ccccc1N(CC(=O)Nc1cccc(OC)c1)S(=O)(=O)c1ccccc1	none
COc1cccc(CNC(=O)c2ccc(NC(=O)CC3SC(N4CCCC4)=NC3=O)cc2)c1 (stereo not given)	LANA-H2A inh 39
Cc1ccc(NC(=O)CN(C)C(=O)Cn2ncc(Cl)c(Cl)c2=O)cc1	LANA-H2A inh active
Cc1cc2nc(/C(C#N)=C\c3ccc(-c4ccccc4C(=O)O)o3)[nH]c2cc1C	RTF Ca sens act 52
Cc1ccccc1CC1(CO)CCCN(C(=O)CCCN2CCCCC2=O)C1 (stereo not given)	LANA-H2A inh 83
Cc1ccc(NC(=O)c2cccc(NC(=O)CC3SC(N4CCCCC4)=NC3=O)c2)nc1 (stereo not given)	none
COC(=O)C1C2CC3c4[nH]c5cc(OC)ccc5c4CCN3CC2CC(OC(=O)CC(C)=O)C1OC (stereo not given)	RTF Ca sens act 46 (no result: LANA-H2A inh)
COC(=O)C(CCCN1C(=O)c2ccccc2C1=O)(NC(C)=O)c1nn[nH]n1 (stereo not given)	LANA-H2A inh 19.4
CCN(CC)C(=O)c1ccc(/C=C/c2c[nH]c3ccccc23)[n+](C)c1	RTF Ca sens act 140
Cc1cc(OCC(=O)NC2CC2)c2c(C)cc(=O)oc2c1	LANA-H2A inh 13
CCN1/C(=C/c2ccc3cc(C)ccc3[n+]2CC)Sc2ccc3sccc3c21	RTF Ca sens act 36
CCc1nc2ccccc2[nH]c1=O	LANA-H2A inh 27
O=C(Nc1cc(C(F)(F)F)ccc1-n1cncn1)c1ccc(-c2ccccc2)cc1	none
COC(=O)c1ccc(NC(=O)CSc2nc3cccnc3n2C)cc1	none
COc1ccc(NC(=O)CSc2nc3c([nH]c4ccccc43)c(=O)n2C)cc1	LANA-H2A inh 11
CC[n+]1c(C)sc2c3ccsc3ccc21	none
CC(C)c1nnc(NC(=O)CS(=O)(=O)c2ccccc2)s1	none
O=C(CN1CCN(c2ccccn2)CC1)Nc1cccc(S(=O)(=O)N2CCOCC2)c1	LANA-H2A inh 26
COc1ccc(N2CCN(C(=O)C3CCCN(S(=O)(=O)c4ccc(C)cc4)C3)CC2)cc1 (stereo not given)	LANA-H2A inh 26
O=C(NNC(=O)C1CC1c1ccccc1)Nc1cccc(Cl)c1 (stereo not given)	none
CC(C)N1CCN(C(=O)C2CCC(=O)N(CCc3cccc(F)c3)C2)CC1 (stereo not given)	none (no result: LANA-H2A inh)
Cc1cccc(NC(=O)CN2C(=O)N/C(=C\c3ccc(-c4cccc(C(=O)O)c4)o3)C2=O)c1	LANA-H2A inh 113
O=C(O)C(c1ccccc1)N1C(=O)/C(=C\c2ccc(-c3ccccc3Cl)o2)SC1=S (stereo not given)	none
O=C(O)c1ccccc1-c1c2cc(I)c(=O)c(I)c-2oc2c(I)c(O)c(I)cc12	RTF Ca sens act 501
Cn1cccc1/C=C1\CCC/C(=C\c2cccn2C)C1=O	RTF Ca sens act 181
CCCc1nnc(NC(=O)CCN2C(=O)c3ccccc3C2=O)s1	none
Cc1ccccc1NC(=O)Cc1nnc(SCC(=O)NC2CCCCC2)n1C	none
COc1ccc(OC)c(NC(=O)CSc2nc3scc(C)c3c(=O)[nH]2)c1	none
CCNc1c2c3c(cccc3n(C)c1=O)C(=O)c1ccccc1-2	LANA-H2A inh 44 (no result: Cardiac RTF inh, RTF Ca sens act, LANA DNA inh, Keap1 Nrf2 FP)
CCc1ccc(C(c2ccc(CC)cc2)C(Cl)Cl)cc1	LANA-H2A inh 24
Cc1ccc(OCC(=O)NNC(=O)C2CSC3(C)CCC(=O)N23)cc1C (stereo not given)	none (no result: LANA-H2A inh)
C=CCOC(=O)C1=C[C@@H](c2ccc(C(F)(F)F)cc2)C[C@@H](OCc2ccc(CO)cc2)O1	none
COc1ccc(F)cc1S(=O)(=O)NC1CCCC1	LANA-H2A inh 82
CC(OC(=O)Cn1c(C(F)(F)F)nc2ccccc21)C(=O)N1CCCc2ccccc21 (stereo not given)	LANA-H2A inh 26
Cc1ccccc1NC(=O)c1c([N+](=O)[O-])cnn1C	none
COc1ccc(-c2cc(C(=O)N3CCCCCC3)c3cc(C)ccc3n2)cc1	none
CC(=O)Nc1ccc(Nc2c3c4c(cccc4n(C)c2=O)C(=O)c2ccccc2-3)cc1	RTF Ca sens act 178
COc1ccccc1N1CCN(C(=O)c2ccco2)CC1	LANA-H2A inh 16.5
CCN(CCn1cccn1)Cc1nc(-c2ccc(OC)cc2)no1	LANA-H2A inh active
COc1ccc(NC(=O)CN(C)C(=O)c2ccccc2SCC(=O)N2CCCC2)cc1	LANA-H2A inh 18.6
CCN1CCN(S(=O)(=O)c2ccc(C(C)(C)C)cc2)CC1	LANA-H2A inh 13
CC(C)(Cc1ccccc1)NC(=O)C(=O)c1cn(CC(=O)N2CCOCC2)c2ccccc12	LANA-H2A inh 39
COc1c(Cl)cc(C(=O)NN)cc1Cl	none
CSc1ncc(C(=O)Nc2cccc(Cl)c2)c(C)n1	none
N#Cc1ccccc1/C=N/Nc1nc(-c2ccccc2)c2cc(Cl)ccc2n1	LANA-H2A inh 55
COc1ccc(Cn2c(C)nc3ccc([N+](=O)[O-])cc3c2=O)cc1	none
Cc1ccccc1NC(=S)N1CCC(C(=O)c2ccc(F)cc2)CC1	LANA-H2A inh 28.4
COc1ccc(CC(=O)N(Cc2ccccc2)c2ccccc2)cc1S(=O)(=O)N1CCOCC1	LANA-H2A inh 16
O=C(O)c1ccc([N+](=O)[O-])cc1-c1cc([N+](=O)[O-])ccc1C(=O)O	none (no result: LANA-H2A inh)
COc1ccc(S(N)(=O)=O)cc1C(=O)NNC(=O)c1cccc(S(=O)(=O)N2CCOCC2)c1	none (no result: LANA-H2A inh)
Cc1ccc(C(=O)/C=C/c2c[nH]c3ccccc23)cc1	none
O=C(c1ccccc1)c1cc2ccc(O)cc2oc1=O	LANA-H2A inh 41
